Fam108B inh: counter-screen for RBBP9 inhibitors: inhibitors of mouse Fam108B | inhibition, % at 9.51 µM | recombinant Fam108B, FP-Rh probe fluorescence polarization | hit rate 0.33% among 300,000;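 active = inhibition above the screen mean inhibition plus 3 SD, computed separately per campaign, cut at about 18% in these data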;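 also: inhibitors lower polarization as less probe binds the enzyme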
GSTO1 counter: blocks human GSTO1 in RBBP9 counter-screen; AID 1974; P78417; hit rate 1.1% among 300,000; recombinant GSTO1, activity-based probe fluorescence polarization; inhibition, % at 5.96 µM;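 active = inhibition above the campaign mean inhibition plus 3 SD, cut at about 35% in these data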;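 also: 0% = GSTO1-1 with DMSO and 100% = wells lacking GSTO1-1 enzyme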
Target sequence (P78417 whole entry, looked up): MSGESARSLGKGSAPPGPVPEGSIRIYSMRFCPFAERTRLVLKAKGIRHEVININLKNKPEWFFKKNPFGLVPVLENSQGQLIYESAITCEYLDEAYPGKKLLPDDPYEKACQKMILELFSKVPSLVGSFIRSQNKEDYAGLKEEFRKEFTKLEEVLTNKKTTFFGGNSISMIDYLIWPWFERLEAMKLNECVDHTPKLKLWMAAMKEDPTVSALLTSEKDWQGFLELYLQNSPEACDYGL
PREPL inh: inhibits the human prolyl oligopeptidase-like enzyme. Q4J6C6. recombinant PREPL, fluorescence polarization activity-based probe. inhibition, % at 5.96 µM. hit rate 0.68% among 320,000. AID 2751;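 also: 0% = enzyme with DMSO and 100% = wells lacking enzyme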
LYPLA1 inh: counter-screen for PME1 inhibitors: inhibitors of human LYPLA1 | recombinant LYPLA1, FP-Rh probe fluorescence polarization | inhibition, % at 5.9 µM | hit rate 0.16% among 320,000 | AID 2174;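 active = inhibition above the mean of all tested compounds plus 3 SD, set per campaign, cut at about 14% in these data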;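 also: inhibitors block serine hydrolase probe labeling of LYPLA1 so polarization falls; 0% = enzyme with DMSO and 100% = wells lacking LYPLA1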
Target sequence (O75608 whole entry, looked up): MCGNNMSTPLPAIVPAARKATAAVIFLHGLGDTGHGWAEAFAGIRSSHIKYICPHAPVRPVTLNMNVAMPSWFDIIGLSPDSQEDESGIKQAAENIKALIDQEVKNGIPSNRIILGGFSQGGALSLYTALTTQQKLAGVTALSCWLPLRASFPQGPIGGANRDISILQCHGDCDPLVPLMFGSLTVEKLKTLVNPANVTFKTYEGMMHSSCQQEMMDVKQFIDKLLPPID
LYPLA2 inh: blocks human lysophospholipase 2, a PME1 counter-screen | O95372 | recombinant LYPLA2, FP-Rh probe fluorescence polarization | hit rate 0.38% among 320,000 | inhibition, % at 5.9 µM;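 active = inhibition above the screen-wide mean plus 3 SD, limit set per campaign, cut at about 26% in these data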;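 also: 0% = LYPLA2 with DMSO and 100% = wells lacking LYPLA2 enzyme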
PME-1 inh: PME-1 (human) inhibition; AID 2130; inhibition, % at 5.9 µM; hit rate 0.53% among 320,000; recombinant PME-1, FP-Rh probe fluorescence polarization;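 active = inhibition above the campaign mean of all compounds plus 3 SD, cut at about 26% in these data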;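 also: competitive labeling of PME-1 active site by serine hydrolase directed probe; 0% = PME-1 with DMSO and 100% = wells lacking PME-1 enzyme; inhibitors block probe labeling so polarization falls and inhibition rises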
PREPL inh cf: human PREPL inhibition, confirmation; shares compounds with PREPL inh; recombinant PREPL, fluorescence polarization activity probe; inhibition, % at 5.96 µM; hit rate 67% among 2,000;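 also: 0% = protein with DMSO and 100% = wells lacking protein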
* marks the source's active call; other numbers are inactive results; . = no result given. Shown are actives, neighbours in structure and some others; about 1.9% of the full set was active somewhere. Rule as the data show it, unless noted: active = inhibition above about 43%; inactive = the rest.

SMILES	Fam108B inh	GSTO1 counter	PREPL inh	LYPLA1 inh	LYPLA2 inh	PME-1 inh	PREPL inh cf
COc1ccnc2c1c(=O)n(Cc1ccc(Cl)cc1)c(=O)n2C	7.6	2.0	-23.8	1.6	8.1	4.6	.
c1ccc(CNc2nc(-c3ccccn3)nc3ccccc23)cc1	-0.7	-6.1	67.3*	1.2	0.7	-2.5	63.8*
Cc1ccc(NC(=O)Cn2c(-c3ccc(F)cc3)cnc2SCC(=O)Nc2c(C)cccc2C)cc1	-4.9	5.2	47.3*	-6.5	-8.5	1.5	12.7
O=C(C1CC(=O)N(c2ccc3c(c2)OCCO3)C1)N1CCN(c2ccccc2O)CC1 (stereo not given)	1.5	0.6	45.2*	2.6	11.1	0.1	41.0
COc1ccc(NC(=O)[C@@H]2CCCN2S(=O)(=O)c2ccccc2F)cc1S(=O)(=O)N1CCCCC1	.	.	0.3	.	.	.	.
COc1ccc(NC(=O)N2CCN(c3ccc([N+](=O)[O-])cc3)CC2)cc1OC	-1.0	6.8	46.3*	4.4	14.7	-3.6	56.3*
COc1cc(C(=O)OCC(=O)N2CCCC2)cc2c1OCCO2	.	.	4.6	4.7	7.2	2.2	.
c1ccc(-c2nc3ccccn3c2NC2CCCC2)nc1	-0.5	9.1	62.8*	-0.9	9.0	2.6	64.9*
CCN1/C(=C2\SC(=S)N(Cc3ccccc3)C2=O)Sc2ccccc21	5.5	8.2	6.6	-5.8	-2.2	2.9	.
O=C1CC(=O)N(Cc2ccco2)C(=S)N1	-4.8	-48.4	11.0	-13.2	-22.7	-52.1	.
C#CCOCCOCCOCCNc1nc(N2CCN(C(=O)CCCCCCCCCCNC(=O)[C@H]([C@@H](C)CC)n3cc(CCCCN=C(N)N)nn3)CC2)nc(N2CCN(C(=O)CCCCCCCCCCNC(=O)[C@H](CO)n3cc(CCCCCN)nn3)CC2)n1	-10.3	-6.8	54.5*	-5.8	8.3	-10.2	56.2*
COc1cc(/C=C2/C(=N)N3OC(C)=CC3=NC2=O)ccc1OC(=O)c1ccco1	-0.8	5.3	46.3*	-1.2	-0.4	1.4	60.3*
Cc1ccn2c(NC3CCCC3)c(-c3ccccn3)nc2c1	3.2	7.6	72.0*	1.1	0.1	3.8	68.8*
CC(Nc1nc(-c2ccc(F)cc2)cs1)c1nc2cc(Cl)c(N3CCCCC3)cc2n1CCOCCO (stereo not given)	8.5	-1.9	55.2*	1.1	0.0	8.1	49.8*
Cn1c(=O)c2ccccc2n2c(=S)[nH]nc12	3.9	3.0	-0.7	-5.6	-0.9	2.9	.
C#CCOCCOCCOCCNc1nc(N2CCN(C(=O)CCCCCCCCCCNC(=O)Cn3cc(C[C@@H](C)O)nn3)CC2)nc(N2CCN(C(=O)CCCCCCCCCCNC(=O)[C@@H](CCC(=O)O)n3cc(CCCCCN)nn3)CC2)n1	0.5	-5.2	21.7	-1.5	13.0	-8.2	.
O=C(NCc1ccccc1Cl)[C@@H]1CCCN1S(=O)(=O)c1ccc(Cl)cc1	.	.	17.1	.	.	.	.
COc1cc(/C=N/n2c(C)n[nH]c2=S)ccc1OCc1ccc(F)cc1	-3.2	1.6	49.5*	1.7	7.4	2.5	42.2
Cc1ccccc1C(=O)Nc1ccc(N2CCN(C(=O)c3ccco3)CC2)cc1	-1.1	-1.6	0.1	1.3	17.1	-0.5	.
C[C@H](CO)N1C[C@H](C)[C@@H](CN(C)C(=O)Nc2ccc(C(F)(F)F)cc2)Oc2c(NS(=O)(=O)c3cn(C)cn3)cccc2C1=O	.	.	6.5	.	.	.	.
COc1ccc2c(c1)c(C(O)CN1CCN(Cc3ccc4c(c3)OCO4)CC1)c(C)n2C (stereo not given)	-5.2	9.3	47.2*	2.3	3.0	2.5	32.0
O=C(COc1ccccc1[N+](=O)[O-])N/N=C/c1cccc(OC(=O)c2ccc3c(c2)OCO3)c1	-21.3	-12.2	46.5*	1.2	-4.9	-13.5	19.5
Cc1noc(C)c1S(=O)(=O)N(C)C[C@H]1Oc2c(NC(=O)Nc3ccc(C(F)(F)F)cc3)cccc2C(=O)N([C@H](C)CO)C[C@@H]1C	.	.	52.4*	.	.	.	59.0*
O=[N+]([O-])c1cccc(/C=C/c2ccc3cccc(O)c3n2)c1	2.2	15.3	24.4	3.0	7.5	-0.9	.
COc1ccc2cc(C(=O)C3CCCN(C(=O)c4cccnc4)C3)ccc2c1 (stereo not given)	0.0	-31.6	45.4*	-1.4	0.0	-3.4	39.4

Screening results: PubChem BioAssay, The Scripps Research Institute Molecular Screening Center
